G9a block: G9a (human) methyltransferase inhibition | G9a H3K9 monomethylation, AlphaScreen, 2 h | AID 504332 | 8.8% of 350,000 active | Potency, µM (top dose mostly 102 µM), for the others: top-dose activity, negative = inhibition, most hits filed as inhibitors; further: on the % scale 0 is the no-effect control and ±100 the full control effect; nearly all actives have a fitted effect of over 75% in size
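G9a (20 nM) was preincubated 15 min with compound, then reacted 2 h at room temperature with 500 nM biotin-H3K9 peptide and 20 µM SAM. Monomethyl-H3K9 detected by AlphaScreen using anti-H3K9me1 antibody.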
JMJD2A Tudor: JMJD2A Tudor domain (human) inhibition; Potency, µM (doses to about 114 µM), without a hit: top-dose activity change, negative = inhibition, actives largely listed as inhibitors; AlphaScreen JMJD2A-Tudor / H3K4me3 peptide binding; 4.4% of 390,000 active; AID 504339; further: on the % scale 0 is the no-effect control and ±100 the full control effect; nearly all actives have a fitted effect of over 50% in size
GLS inhibitor: glutaminase GLS (human) inhibition; O94925; GLS enzymatic activity, qHTS titration; Potency, µM (top dose mostly 45.5 µM), without a hit: at the top dose activity change, negative = inhibition, usual class: inhibitors; 0.21% of 410,000 active; AID 624170; further: on the % scale 0 is the no-effect control and ±100 the full control effect
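Compounds were pin-transferred onto hKGA, after which L-glutamine (1 mM solution) and a detection mix of glutamate oxidase, HRP and Amplex Red were added. Initial and 30 min RT fluorescence reads were collected.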
HP1b chromo inh: blocks HP1-beta chromodomain binding to methylated histone tails; P83916; AlphaScreen HP1-beta / biotin-H3K9me3 peptide binding; Potency, µM (top dose mostly 114 µM), without a hit: at the top dose activity change, negative = inhibition, usual class: inhibitors; 0.56% of 390,000 active; AID 540317; further: nearly all actives have a fitted effect of over 70% in size
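AlphaScreen: HP1-beta (50 nM) preformed 30 min with biotin-H3(1-18)K9me3 peptide (50 nM) in PBS pH 7.4, 0.01% Tween-20. Compound added for 30 min at RT, then streptavidin donor/nickel chelate acceptor beads (10 ug/mL) for 30 min.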
BAZ2B inh: blocks human BAZ2B | Q9UIF8 | 4.4% of 360,000 active | AID 504333 | Potency, µM (doses to about 114 µM), for the others: at the top dose activity change, negative = inhibition, most hits filed as inhibitors | AlphaScreen BAZ2B-H3K14Ac peptide displacement; further: on the % scale 0 is the no-effect control and ±100 the full control effect; nearly all actives have a fitted effect of over 60% in size
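AlphaScreen displacement: compounds (up to 110uM) incubated 30 min at room temperature with a preformed 50 nM BAZ2B/50 nM biotinylated H3K14Ac peptide complex in PBS pH 7.4 with Tween-20. Donor and acceptor beads at 10 ug/mL final added, 20 min light-protected before reading.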
The depositor's hits bear a star; ? = inconclusive; . = no result given; [ ] = remark or other dose. Only some compounds are listed: those with a hit (about 10% of all), similar ones and a draw of the others. The call rests on the fitted dose curve; in most records, active means well fitted curve in the direction sought with a large enough effect; inconclusive means small, poorly fitted or top-dose-only effect, or another doubt; inactive means no such curve, though single readings can be large; an effect the other way counts as inactive or inconclusive. Potency means the concentration at half of the fitted maximal effect.

SMILES	G9a block	JMJD2A Tudor	GLS inhibitor	HP1b chromo inh	BAZ2B inh
CC(C)(C)c1ccc(O)c(N=Cc2cc(Br)ccc2O)c1	1.78µM*	3.98µM*	?	?	-19.8%
COC(=O)CCN(C(C)=O)c1ccc(N)cc1	-2.5%[12.7 µM]	50.1µM*	2.7%	-4.2%	0.1%
CC(c1ccccn1)N(Cc1ccco1)C(=S)Nc1cccc(F)c1 (configuration not stated)	?	?	-7.1%	21.4%	-36.3%
O=C(CSc1nc2sc3c(c2c(=O)n1-c1ccccc1)CCCC3)N/N=C/c1ccc(C(=O)O)cc1	-10.9%	79.4µM*	-11.1%	79.4µM*	-31.1%[57.1 µM]
CC(=O)Nc1ccc(C(=O)NCCCSc2ccccc2)cc1	.	10.3%	6.5%	53.5%	.
O=c1[nH]c(CN2CCN(c3ccc(O)cc3)CC2)nc2scc(-c3ccc(Cl)cc3)c12	3.16µM*	44.7µM*	-4.4%	?	?
O=c1[nH]c2c(cc1CNCCN1CCOCC1)c(-c1cccc(F)c1)nn2-c1ccccc1	1.0%	.	.	.	2.9%
CC1CCCCN1CCn1c(=S)[nH]c2ncccc2c1=O (configuration not stated)	?	39.8µM*	29.2%	-2.0%	-25.4%
Cn1ccc(NC(=O)c2ccc(Cl)cc2Cl)n1	12.0%[12.7 µM]	-9.5%	14.3%	45.8%	5.1%
CCC1CCCCN1S(=O)(=O)c1ccc(-n2cnnn2)c(C)c1 (configuration not stated)	-8.6%	-3.5%	7.7%	30.1%	-16.9%
CCS(=O)(=O)n1nc(C(=O)N2CCOCC2)nc1N	?	89.1µM*	-2.4%	24.5%	?
CC(C)NC(=O)C(=O)NCCc1ccc(Cl)cc1	1.12µM*	-19.7%	-1.2%	7.8%	7.5%
O=C(Nc1ccc(N2C(=O)C3C4C=CC(C4)C3C2=O)cc1)Nc1nnc(C(F)(F)F)s1 (configuration not stated)	2.1%	-12.4%	2.4%	41.4%	1.5%
CCCC(=O)NC(=S)Nc1cccc(-c2nc3ncccc3o2)c1	22.4µM*	-3.5%	9.2%	41.5%	-33.8%
Nc1ccc(C(=O)OCC(=O)N2c3ccccc3Sc3ccccc32)cc1[N+](=O)[O-]	-21.6%[59 µM]	?	5.3%	-12.2%	-37.6%
CCn1c(-c2cc(-c3ccccc3OC)nc3ccccc23)n[nH]c1=S	2.82µM*	56.2µM*	4.0%	22.5%	-38.9%
COc1ccc(NC(=S)Nc2ccc(OC)cc2OC)c(OC)c1	3.98µM*	-5.5%	14.4%	-9.5%	-12.6%
Cc1nn(-c2ccccc2)c2[nH]c(=O)c(CNc3ccc(N4CCOCC4)cc3)cc12	31.6µM*	?	?	?	44.7µM*
CCc1cccc(NC(=O)CN2Cc3ccccc3C2=O)c1	13.3%[59 µM]	4.3%	4.0%	20.5%	-0.5%
Cc1ccccc1NC1=C/C(=N\S(=O)(=O)c2cccs2)c2ccccc2C1=O	3.16µM*	6.31µM*	-1.2%	?	10µM*
CCN1C=C(Cc2cccs2)C2=C(C1)C(c1cccs1)C(C#N)=C(N)O2 (configuration not stated)	?	?	14.5%	-33.5%	35.5µM*
O=C(Nc1ccccc1)N1CCN(c2cccc(C(F)(F)F)c2)CC1	9.9%	-20.4%	0.0%	27.1%	12.7%
CN1CCC2(CC1)N=C(c1ccc(F)cc1)C(=S)N2C(=O)c1ccc(C(C)(C)C)cc1	10µM*	31.6µM*	4.6%	31.6µM*	35.5µM*
Cc1ccc(C(Sc2ccccc2)C(Cn2cncn2)C(=O)c2ccccc2)cc1 (configuration not stated)	-45.5%[59 µM]	-13.2%	-6.5%	15.0%	4.2%
CCn1c(SCC(=O)c2cc(C)n(CC3CCCO3)c2C)nc2ccccc21 (configuration not stated)	17.8µM*	?	22.0%	-19.9%	?
CCOc1ccc(NC(=O)CC2C(=O)N(c3ccc(OC)c(Cl)c3)C(=S)N2C2CC2)cc1 (configuration not stated)	.	-10.3%	-6.0%	47.7%	?
